# Reference: publication PMC7862700, “An all-to-all approach to the identification of sequence-specific readers for epigenetic DNA modifications on cytosine”
# How the values were obtained:
# Test in all cases: DAPPL (digital affinity profiling via proximity ligation, sequencing); 10 mM Tris-HCl pH 7.5, 50 mM NaCl, 1 mM DTT, 4% glycerol, room temperature, 30 min; GST-TFs on glutathione beads, 16-mer random dsDNA library, 0.1% formaldehyde crosslink after washing; high values mean tight binding
# Details in all cases: protein: recombinant; tags: N-terminal GST; dsDNA, one strand shown
# FEV = target: T1, FEV (Homo sapiens, UniProt Q99581 1-238)
# T1 sequence: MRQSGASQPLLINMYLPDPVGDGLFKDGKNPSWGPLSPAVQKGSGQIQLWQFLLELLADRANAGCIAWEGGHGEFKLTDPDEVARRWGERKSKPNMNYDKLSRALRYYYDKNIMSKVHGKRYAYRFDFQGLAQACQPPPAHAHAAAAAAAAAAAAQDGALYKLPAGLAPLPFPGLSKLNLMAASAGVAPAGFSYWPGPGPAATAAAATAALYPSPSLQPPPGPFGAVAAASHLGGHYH
# Method in brief: (§1)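 Binding signal is each hexamer's read frequency for a factor divided by its frequency in the tag-only sample. The factors were GST-fused human transcription factors from yeast, captured on glutathione beads, DNA-barcoded and pooled with that sample. Pools were incubated with 200 nmole of a random double-stranded 16-mer DNA library in Tris/NaCl/DTT/glycerol buffer at room temperature for 30 min, then washed, crosslinked with 0.1% formaldehyde, proximity-ligated with BsaI/T4 ligase (1 h, 37 °C), PCR-amplified and sequenced on an Illumina NextSeq500.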
# ETV5 = ETV5 (Homo sapiens, UniProt P41161 1-510)
# Method in brief: as §1
# SPIC = target: T2, SPIC (Homo sapiens, UniProt Q8N5J4 1-248)
# T2 sequence: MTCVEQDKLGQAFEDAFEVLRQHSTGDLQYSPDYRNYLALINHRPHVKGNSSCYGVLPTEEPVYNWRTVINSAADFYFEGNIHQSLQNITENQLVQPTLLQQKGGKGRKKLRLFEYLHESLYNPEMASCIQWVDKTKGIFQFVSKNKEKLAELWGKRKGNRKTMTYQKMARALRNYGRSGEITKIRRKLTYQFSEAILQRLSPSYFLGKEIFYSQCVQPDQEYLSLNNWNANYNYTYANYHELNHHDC
# Method in brief: as §1
# ELF4 = ELF4 (Homo sapiens, UniProt Q99607 1-663)
# Method in brief: as §1
# ELK4 = target: T3, ELK4 (Homo sapiens, UniProt P28324-2 1-405)
# T3 sequence: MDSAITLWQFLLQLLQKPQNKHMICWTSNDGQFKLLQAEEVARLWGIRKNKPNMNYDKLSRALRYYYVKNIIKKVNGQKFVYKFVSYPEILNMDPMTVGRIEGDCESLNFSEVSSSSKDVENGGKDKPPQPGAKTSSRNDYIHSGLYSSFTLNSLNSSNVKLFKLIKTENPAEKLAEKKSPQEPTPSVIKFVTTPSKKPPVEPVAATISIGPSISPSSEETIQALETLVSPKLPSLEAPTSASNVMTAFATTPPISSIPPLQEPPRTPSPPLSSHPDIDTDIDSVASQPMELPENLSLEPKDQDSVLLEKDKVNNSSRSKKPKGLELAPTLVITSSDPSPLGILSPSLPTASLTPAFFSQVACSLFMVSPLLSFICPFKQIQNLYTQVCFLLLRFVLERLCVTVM
# Method in brief: as §1
# ETV2 = target: T4, ETV2 (Homo sapiens, UniProt O00321 1-342)
# T4 sequence: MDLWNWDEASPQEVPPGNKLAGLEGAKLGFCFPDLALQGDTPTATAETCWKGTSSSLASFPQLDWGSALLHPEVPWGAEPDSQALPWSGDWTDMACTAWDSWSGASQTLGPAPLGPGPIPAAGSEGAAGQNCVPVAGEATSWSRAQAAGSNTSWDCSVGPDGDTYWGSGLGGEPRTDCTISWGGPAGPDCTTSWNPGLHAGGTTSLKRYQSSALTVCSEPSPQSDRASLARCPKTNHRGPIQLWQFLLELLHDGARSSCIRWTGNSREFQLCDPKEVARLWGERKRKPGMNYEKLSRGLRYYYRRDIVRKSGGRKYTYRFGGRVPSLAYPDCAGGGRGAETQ
# Method in brief: as §1
# ELF3 = target: T5, ELF3 (Homo sapiens, UniProt P78545 1-371)
# T5 sequence: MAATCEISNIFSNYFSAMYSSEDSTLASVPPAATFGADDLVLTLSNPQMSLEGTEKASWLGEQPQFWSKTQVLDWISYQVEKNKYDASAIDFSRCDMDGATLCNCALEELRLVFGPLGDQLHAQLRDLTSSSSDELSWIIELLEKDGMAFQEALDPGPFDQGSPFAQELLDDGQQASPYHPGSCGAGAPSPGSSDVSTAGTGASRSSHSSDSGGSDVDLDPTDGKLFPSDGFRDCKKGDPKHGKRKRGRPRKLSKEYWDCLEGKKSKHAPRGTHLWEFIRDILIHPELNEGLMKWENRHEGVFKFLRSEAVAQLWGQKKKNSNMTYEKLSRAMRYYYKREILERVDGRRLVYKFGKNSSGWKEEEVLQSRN
# Method in brief: as §1
# CRX = CRX (Homo sapiens, UniProt O43186 1-299)
# Method in brief: as §1
# ETV1 = ETV1 (Homo sapiens, UniProt P50549 1-477)
# Method in brief: as §1
# ERF = target: T6, ERF (Homo sapiens, UniProt P50548 1-548)
# T6 sequence: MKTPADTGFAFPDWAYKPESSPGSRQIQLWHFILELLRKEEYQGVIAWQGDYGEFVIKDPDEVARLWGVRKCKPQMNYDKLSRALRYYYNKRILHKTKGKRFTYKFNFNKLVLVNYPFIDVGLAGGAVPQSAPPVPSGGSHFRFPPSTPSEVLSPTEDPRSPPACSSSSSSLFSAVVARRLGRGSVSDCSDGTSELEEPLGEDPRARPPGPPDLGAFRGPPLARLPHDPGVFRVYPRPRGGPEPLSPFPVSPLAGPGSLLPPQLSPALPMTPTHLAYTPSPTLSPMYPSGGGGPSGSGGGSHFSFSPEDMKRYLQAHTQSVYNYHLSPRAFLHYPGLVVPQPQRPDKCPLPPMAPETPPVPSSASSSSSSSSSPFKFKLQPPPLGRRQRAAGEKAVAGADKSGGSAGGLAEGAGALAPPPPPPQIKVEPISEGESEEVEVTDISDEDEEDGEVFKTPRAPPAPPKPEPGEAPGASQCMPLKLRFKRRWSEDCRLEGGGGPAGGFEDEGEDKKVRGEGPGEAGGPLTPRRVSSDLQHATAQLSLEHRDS
# Method in brief: as §1
# ETV3L = target: T7, ETV3L (Homo sapiens, UniProt Q6ZN32 1-361)
# T7 sequence: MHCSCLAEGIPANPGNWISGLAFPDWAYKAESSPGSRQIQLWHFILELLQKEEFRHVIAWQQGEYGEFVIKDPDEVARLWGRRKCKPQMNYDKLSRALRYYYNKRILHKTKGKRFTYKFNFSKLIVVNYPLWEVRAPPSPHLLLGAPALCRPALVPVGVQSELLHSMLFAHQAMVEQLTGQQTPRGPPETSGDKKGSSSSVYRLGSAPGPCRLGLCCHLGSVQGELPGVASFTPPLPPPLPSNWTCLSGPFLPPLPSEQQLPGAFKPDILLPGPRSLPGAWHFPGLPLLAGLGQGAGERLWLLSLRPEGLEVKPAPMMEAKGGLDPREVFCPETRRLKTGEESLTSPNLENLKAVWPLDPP
# Method in brief: as §1
# ETS2 = target: T8, ETS2 (Homo sapiens, UniProt P15036 1-469)
# T8 sequence: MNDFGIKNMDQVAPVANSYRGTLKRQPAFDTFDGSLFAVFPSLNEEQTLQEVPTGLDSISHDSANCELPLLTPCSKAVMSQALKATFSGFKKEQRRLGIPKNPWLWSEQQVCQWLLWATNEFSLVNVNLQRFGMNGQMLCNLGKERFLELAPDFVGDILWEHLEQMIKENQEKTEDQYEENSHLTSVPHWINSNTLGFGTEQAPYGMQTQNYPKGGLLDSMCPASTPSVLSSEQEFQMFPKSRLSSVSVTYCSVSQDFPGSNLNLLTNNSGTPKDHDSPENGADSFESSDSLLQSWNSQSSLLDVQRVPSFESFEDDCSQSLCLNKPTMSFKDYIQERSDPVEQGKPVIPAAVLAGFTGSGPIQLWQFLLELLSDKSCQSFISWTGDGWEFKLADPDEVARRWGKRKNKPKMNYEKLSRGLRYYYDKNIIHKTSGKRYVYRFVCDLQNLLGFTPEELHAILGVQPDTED
# Method in brief: as §1
# SPDEF = target: T9, SPDEF (Homo sapiens, UniProt O95238 1-335)
# T9 sequence: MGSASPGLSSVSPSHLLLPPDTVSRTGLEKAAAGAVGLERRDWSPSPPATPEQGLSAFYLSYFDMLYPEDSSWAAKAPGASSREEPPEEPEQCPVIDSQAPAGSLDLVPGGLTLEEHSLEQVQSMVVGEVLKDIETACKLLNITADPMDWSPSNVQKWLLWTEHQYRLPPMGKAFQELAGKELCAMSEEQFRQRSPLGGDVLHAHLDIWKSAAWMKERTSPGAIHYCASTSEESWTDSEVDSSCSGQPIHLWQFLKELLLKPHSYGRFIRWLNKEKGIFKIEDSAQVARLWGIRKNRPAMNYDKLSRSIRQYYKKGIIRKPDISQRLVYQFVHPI
# Method in brief: as §1
# ETV7 = target: T10, ETV7 (Homo sapiens, UniProt Q9Y603 1-341)
# T10 sequence: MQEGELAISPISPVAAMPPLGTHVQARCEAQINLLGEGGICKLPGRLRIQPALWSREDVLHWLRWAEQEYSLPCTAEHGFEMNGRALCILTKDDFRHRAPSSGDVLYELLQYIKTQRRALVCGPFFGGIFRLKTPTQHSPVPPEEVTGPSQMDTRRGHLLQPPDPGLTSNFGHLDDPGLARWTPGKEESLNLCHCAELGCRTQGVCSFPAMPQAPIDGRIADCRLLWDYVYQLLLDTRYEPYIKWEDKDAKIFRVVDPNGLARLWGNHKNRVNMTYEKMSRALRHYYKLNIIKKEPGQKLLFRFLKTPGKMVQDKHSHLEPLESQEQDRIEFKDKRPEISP
# Method in brief: as §1
# ELF5 = target: T11, ELF5 (Homo sapiens, UniProt Q9UKW6-2 1-255)
# T11 sequence: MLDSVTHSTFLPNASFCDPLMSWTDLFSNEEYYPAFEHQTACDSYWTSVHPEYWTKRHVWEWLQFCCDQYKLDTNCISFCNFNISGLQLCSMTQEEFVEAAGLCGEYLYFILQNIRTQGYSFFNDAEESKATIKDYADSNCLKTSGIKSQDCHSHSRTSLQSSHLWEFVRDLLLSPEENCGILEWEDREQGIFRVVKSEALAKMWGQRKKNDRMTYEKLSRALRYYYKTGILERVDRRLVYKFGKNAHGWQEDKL
# Method in brief: as §1
# ETV3 = target: T12, ETV3 (Homo sapiens, UniProt P41162-2 1-143)
# T12 sequence: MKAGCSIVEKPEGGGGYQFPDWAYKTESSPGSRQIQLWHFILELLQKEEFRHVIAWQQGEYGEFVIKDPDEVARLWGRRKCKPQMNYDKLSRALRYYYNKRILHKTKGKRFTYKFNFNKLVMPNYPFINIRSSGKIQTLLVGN
# Method in brief: as §1
# ETV6 = ETV6 (Homo sapiens, UniProt P41212 1-452)
# Method in brief: as §1
# ETV1, sequence (P50549 whole entry): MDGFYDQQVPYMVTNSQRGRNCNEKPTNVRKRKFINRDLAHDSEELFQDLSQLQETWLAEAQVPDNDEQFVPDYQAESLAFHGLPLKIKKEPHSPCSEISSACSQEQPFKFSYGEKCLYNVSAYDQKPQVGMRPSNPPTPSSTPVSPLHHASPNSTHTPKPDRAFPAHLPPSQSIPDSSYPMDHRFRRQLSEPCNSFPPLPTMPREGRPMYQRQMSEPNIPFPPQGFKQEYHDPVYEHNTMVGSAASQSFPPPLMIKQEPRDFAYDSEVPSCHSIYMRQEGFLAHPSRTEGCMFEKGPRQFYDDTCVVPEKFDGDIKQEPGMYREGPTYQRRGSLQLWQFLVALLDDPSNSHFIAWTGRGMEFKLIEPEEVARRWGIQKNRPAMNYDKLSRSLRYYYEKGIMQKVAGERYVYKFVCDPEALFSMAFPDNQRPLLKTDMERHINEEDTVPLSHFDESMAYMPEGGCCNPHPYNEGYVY
# ELF4, sequence (Q99607 whole entry): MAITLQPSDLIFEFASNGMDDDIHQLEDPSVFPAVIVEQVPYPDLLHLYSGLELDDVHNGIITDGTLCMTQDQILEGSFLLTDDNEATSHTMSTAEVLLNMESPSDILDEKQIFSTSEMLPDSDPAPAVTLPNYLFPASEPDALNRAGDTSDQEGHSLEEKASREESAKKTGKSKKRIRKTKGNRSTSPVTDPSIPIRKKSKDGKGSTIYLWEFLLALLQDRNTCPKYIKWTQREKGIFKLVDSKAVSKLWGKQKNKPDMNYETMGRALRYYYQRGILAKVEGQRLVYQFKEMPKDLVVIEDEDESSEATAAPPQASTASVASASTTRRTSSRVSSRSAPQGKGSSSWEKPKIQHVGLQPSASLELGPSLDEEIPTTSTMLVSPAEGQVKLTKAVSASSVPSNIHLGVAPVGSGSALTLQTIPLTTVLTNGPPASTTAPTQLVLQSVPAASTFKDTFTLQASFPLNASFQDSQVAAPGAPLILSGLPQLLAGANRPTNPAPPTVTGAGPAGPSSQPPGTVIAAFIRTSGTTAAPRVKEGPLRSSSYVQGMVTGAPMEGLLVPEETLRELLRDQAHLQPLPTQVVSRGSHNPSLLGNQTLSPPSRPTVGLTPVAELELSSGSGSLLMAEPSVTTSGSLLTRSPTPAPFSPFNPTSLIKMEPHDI
# CRX, sequence (O43186 whole entry): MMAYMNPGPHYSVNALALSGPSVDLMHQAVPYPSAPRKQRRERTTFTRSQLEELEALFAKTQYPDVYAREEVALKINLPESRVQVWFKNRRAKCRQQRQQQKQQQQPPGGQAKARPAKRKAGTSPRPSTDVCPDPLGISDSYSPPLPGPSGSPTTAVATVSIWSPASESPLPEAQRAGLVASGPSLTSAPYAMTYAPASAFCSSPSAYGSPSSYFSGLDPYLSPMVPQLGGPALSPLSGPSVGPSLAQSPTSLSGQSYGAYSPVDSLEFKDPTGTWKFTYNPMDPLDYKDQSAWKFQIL
# ETV6, sequence (P41212 whole entry): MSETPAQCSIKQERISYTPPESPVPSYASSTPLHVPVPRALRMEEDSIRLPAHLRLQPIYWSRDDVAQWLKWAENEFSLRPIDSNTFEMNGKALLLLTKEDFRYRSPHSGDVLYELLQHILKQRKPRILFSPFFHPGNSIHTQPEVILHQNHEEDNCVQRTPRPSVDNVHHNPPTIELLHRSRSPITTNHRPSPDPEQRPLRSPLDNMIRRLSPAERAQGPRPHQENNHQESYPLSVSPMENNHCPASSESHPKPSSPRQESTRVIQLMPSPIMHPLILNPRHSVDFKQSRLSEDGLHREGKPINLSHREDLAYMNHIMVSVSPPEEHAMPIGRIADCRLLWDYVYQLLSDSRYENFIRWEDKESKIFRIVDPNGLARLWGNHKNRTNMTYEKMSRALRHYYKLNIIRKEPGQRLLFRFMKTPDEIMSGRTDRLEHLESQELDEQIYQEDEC
# ETV5, sequence (P41161 whole entry): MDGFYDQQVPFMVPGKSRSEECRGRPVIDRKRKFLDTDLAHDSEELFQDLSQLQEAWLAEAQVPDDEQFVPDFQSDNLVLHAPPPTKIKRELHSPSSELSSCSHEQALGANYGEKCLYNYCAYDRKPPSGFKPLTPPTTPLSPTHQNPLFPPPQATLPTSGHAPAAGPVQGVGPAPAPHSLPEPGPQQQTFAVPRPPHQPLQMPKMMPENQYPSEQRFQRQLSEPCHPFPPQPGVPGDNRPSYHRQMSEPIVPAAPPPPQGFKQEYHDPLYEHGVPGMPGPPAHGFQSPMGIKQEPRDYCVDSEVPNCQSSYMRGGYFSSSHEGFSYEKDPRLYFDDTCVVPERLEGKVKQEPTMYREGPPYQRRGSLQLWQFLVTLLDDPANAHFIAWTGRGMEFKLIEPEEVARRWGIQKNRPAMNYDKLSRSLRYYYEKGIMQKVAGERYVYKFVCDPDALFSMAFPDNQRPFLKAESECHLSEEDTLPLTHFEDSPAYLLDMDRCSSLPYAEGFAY
sequence,measurement,setting,value
CTGACC,binding signal,FEV,"1.43 fold enrichment (6-mer frequency, TF over GST control)"
same,binding signal,ETV5,"1.32 fold enrichment (6-mer frequency, TF over GST control)"
same,binding signal,SPIC,"1.37 fold enrichment (6-mer frequency, TF over GST control)"
same,binding signal,ELF4,"1.41 fold enrichment (6-mer frequency, TF over GST control)"
same,binding signal,ELK4,"1.31 fold enrichment (6-mer frequency, TF over GST control)"
same,binding signal,ETV2,"1.46 fold enrichment (6-mer frequency, TF over GST control)"
same,binding signal,ELF3,"1.51 fold enrichment (6-mer frequency, TF over GST control)"
same,binding signal,CRX,"1.01 fold enrichment (6-mer frequency, TF over GST control)"
same,binding signal,ETV1,"1.43 fold enrichment (6-mer frequency, TF over GST control)"
same,binding signal,ERF,"1.34 fold enrichment (6-mer frequency, TF over GST control)"
same,binding signal,ETV3L,"1.27 fold enrichment (6-mer frequency, TF over GST control)"
same,binding signal,ETS2,"1.38 fold enrichment (6-mer frequency, TF over GST control)"
same,binding signal,SPDEF,"1.27 fold enrichment (6-mer frequency, TF over GST control)"
same,binding signal,ETV7,"1.29 fold enrichment (6-mer frequency, TF over GST control)"
same,binding signal,ELF5,"1.34 fold enrichment (6-mer frequency, TF over GST control)"
same,binding signal,ETV3,"1.4 fold enrichment (6-mer frequency, TF over GST control)"
same,binding signal,ETV6,"1.32 fold enrichment (6-mer frequency, TF over GST control)"
TGTATA,binding signal,FEV,"1.02 fold enrichment (6-mer frequency, TF over GST control)"
same,binding signal,ETV5,"1.15 fold enrichment (6-mer frequency, TF over GST control)"
same,binding signal,SPIC,"1.07 fold enrichment (6-mer frequency, TF over GST control)"
same,binding signal,ELF4,"1.06 fold enrichment (6-mer frequency, TF over GST control)"
same,binding signal,ELK4,"1.22 fold enrichment (6-mer frequency, TF over GST control)"
same,binding signal,ETV2,"1.04 fold enrichment (6-mer frequency, TF over GST control)"
same,binding signal,ELF3,"1.02 fold enrichment (6-mer frequency, TF over GST control)"
same,binding signal,CRX,"1.03 fold enrichment (6-mer frequency, TF over GST control)"
same,binding signal,ETV1,"1.16 fold enrichment (6-mer frequency, TF over GST control)"
same,binding signal,ERF,"1.24 fold enrichment (6-mer frequency, TF over GST control)"
same,binding signal,ETV3L,"1.11 fold enrichment (6-mer frequency, TF over GST control)"
same,binding signal,ETS2,"1.1 fold enrichment (6-mer frequency, TF over GST control)"
same,binding signal,SPDEF,"1.24 fold enrichment (6-mer frequency, TF over GST control)"
same,binding signal,ETV7,"1.09 fold enrichment (6-mer frequency, TF over GST control)"
same,binding signal,ELF5,"1.11 fold enrichment (6-mer frequency, TF over GST control)"
same,binding signal,ETV3,"1.04 fold enrichment (6-mer frequency, TF over GST control)"
same,binding signal,ETV6,"1.04 fold enrichment (6-mer frequency, TF over GST control)"
